Experimental data from PubChem BioAssay (NCI).
About 79,000 compounds went through this panel and 15% of them were active in at least one assay; those are over-represented in the sample as a whole. Calls of active or inactive are those of the source. Cut-off read from the data, not from the text of the source: active = growth inhibition above about 70%; inactive = the rest.

Tests used:
[1] = NCI Yeast Anticancer Drug Screen. Data for the rad52 strain (AID 147);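 note: 0% = growth of vehicle-treated control cultures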; settings: S. cerevisiae rad52 mutant growth inhibition, hits give high values
Outline: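 Yeast strain carrying a DNA damage repair alteration was exposed to test compounds. Growth inhibition was measured relative to vehicle-treated controls.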

[2] = NCI Yeast Anticancer Drug Screen. Data for the wt1 strain (AID 149);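 note: 0% = growth of vehicle-treated wt1 cultures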; settings: S. cerevisiae wt1 strain (SPY 50644) growth inhibition, hits give high values
Outline: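 Vehicle-normalised growth inhibition; strain wt1; compound exposure.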

[3] = NCI Yeast Anticancer Drug Screen. Data for the rad50EPP+ strain (AID 151);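 note: 0% = growth of vehicle-treated control cultures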; settings: S. cerevisiae rad50 mutant strain, hits give high values
Outline: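 Yeast strain carrying rad50 alteration (rad50EPP+) exposed to compounds; growth inhibition measured relative to vehicle-treated controls.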

[4] = NCI Yeast Anticancer Drug Screen. Data for the mgt1 strain (AID 153); settings: S. cerevisiae mgt1 mutant growth inhibition, hits give high values
Outline: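 Yeast mgt1 strain (DNA repair/cell-cycle alteration panel) exposed to compounds; growth inhibition measured relative to vehicle-treated controls.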

[5] = NCI Yeast Anticancer Drug Screen. Data for the rad50 strain (AID 155);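 note: 0% = growth of vehicle-only cultures of the same strain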; settings: S. cerevisiae rad50 strain growth inhibition, hits give high values
Outline: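 A DNA repair-deficient yeast mutant serves as the test organism; compound-induced growth inhibition is calculated against vehicle-treated cells.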

[6] = NCI Yeast Anticancer Drug Screen. Data for the mec2-1 strain (AID 157); settings: S. cerevisiae mec2-1 strain, hits give high values
Outline: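 mec2-1 yeast strain, carrying an alteration in DNA damage repair or cell cycle control, was exposed to compounds; growth inhibition was measured relative to vehicle-treated controls.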

[7] = NCI Yeast Anticancer Drug Screen. Data for the rad14 strain (AID 159);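 note: 0% = growth of vehicle-treated control cultures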; settings: S. cerevisiae rad14 strain growth inhibition, hits give high values
Outline: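 Vehicle-treated cultures served as the baseline for growth inhibition of a DNA repair-mutant yeast strain exposed to each compound.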

[8] = NCI Yeast Anticancer Drug Screen. Data for the sgs1 mgt1 strain (AID 161);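 note: 0% = growth of cultures given vehicle only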; settings: S. cerevisiae sgs1 mgt1 strain, hits give high values
Outline: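 Compounds are added to genetically altered yeast, and growth is compared with cultures given vehicle alone to give percent inhibition.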

[9] = NCI Yeast Anticancer Drug Screen. Data for the CLN2oe strain (AID 163);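 note: 0% = growth of vehicle-only control cultures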; settings: S. cerevisiae CLN2oe strain, hits give high values
Outline: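 Yeast cells carrying a defined cell-cycle control alteration were exposed to test compounds. Growth inhibition was scored against vehicle-treated control cultures.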

[10] = NCI Yeast Anticancer Drug Screen. Data for the cln2 rad14 strain (AID 165);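 note: 0% = growth equal to vehicle treated cultures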; settings: S. cerevisiae cln2 rad14 strain, hits give high values
Outline: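 Yeast carrying cln2 and rad14 alterations (cell cycle control and DNA damage repair) were exposed to compounds. Growth inhibition was measured against vehicle-treated controls.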

[11] = NCI Yeast Anticancer Drug Screen. Data for the bub3 strain (AID 167); settings: S. cerevisiae bub3 mutant strain, hits give high values
Outline: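 Inhibition values come from growth of compound-treated mutant yeast normalised to vehicle-treated controls.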

[12] = NCI Yeast Anticancer Drug Screen. Data for the wt2 strain (AID 169);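 note: 0% = growth of vehicle-treated yeast cultures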; settings: S. cerevisiae wt2 strain growth inhibition, hits give high values
Outline: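 Yeast cells were exposed to test compounds, and growth inhibition was measured relative to vehicle-treated controls.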

[13] = NCI Yeast Anticancer Drug Screen. Data for the mlh1 strain (AID 171);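 note: 0% = growth of vehicle-treated control cultures of the same strain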; settings: S. cerevisiae mlh1 strain growth inhibition, hits give high values
Outline: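 Yeast carrying a defined genetic alteration in DNA damage repair or cell cycle control were exposed to test compounds. Growth inhibition was measured relative to vehicle-treated controls.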

[14] = NCI Yeast Anticancer Drug Screen. Data for the sgs1 strain (AID 173);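 note: 0% = growth of vehicle-only control cultures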; settings: S. cerevisiae sgs1 mutant, hits give high values
Outline: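 Yeast mutant strains carrying defined defects in DNA damage repair or cell cycle control were exposed to test compounds. Growth inhibition was scored against vehicle-treated controls.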

[15] = NCI Yeast Anticancer Drug Screen. Data for the mlh1 rad18 strain (AID 175); settings: S. cerevisiae mlh1 rad18 strain growth inhibition, hits give high values
Outline: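 Growth inhibition of the yeast strain was measured after compound exposure and expressed relative to vehicle-treated controls. The strain carries defined defects in DNA damage repair.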

[16] = NCI Yeast Anticancer Drug Screen. Data for the rad18 strain (AID 177); settings: S. cerevisiae rad18 mutant growth inhibition, hits give high values
Outline: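 Yeast carrying a defined DNA damage repair alteration were exposed to compounds. Growth inhibition was expressed relative to vehicle-treated controls.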

[17] = at 5.0 µM (retest, dose inferred, filed as 0.5)
[18] = at 50.0 µM (retest, dose inferred, filed as 5.0)

Measured: growth inhibition

O=C1SS(=O)c2ccccc21 (stereo not drawn)
active: [1]; at 100.0 µM 76% | [4]; at 100.0 µM 83% | [5]; [18] 89% | [5]; at 100.0 µM 79% | [6]; [18] 99% | [6]; at 100.0 µM 83% | [8]; [18] 85% | [11]; [18] 96% | [11]; at 100.0 µM 89% | [15]; [18] 95% | [16]; at 100.0 µM 90%
inactive: [1]; at 1.2 µM 11% | [1]; at 3.7 µM 6% | [1]; at 11.0 µM 8% | [1]; at 33.0 µM 25% | [2]; at 1.2 µM -5% | [2]; at 3.7 µM -2% | [2]; at 11.0 µM 12% | [2]; at 33.0 µM -5% | [2]; at 100.0 µM 67% | [3]; at 1.2 µM 7% | [3]; at 3.7 µM 5% | [3]; at 11.0 µM 7% | [3]; at 33.0 µM 23% | [3]; at 100.0 µM 65% | [4]; at 1.2 µM 9% | [4]; at 3.7 µM 12% | [4]; at 11.0 µM 12% | [4]; at 33.0 µM 42% | [5]; at 1.2 µM 5% | [5]; at 3.7 µM 0% | [5]; [17] 32% | [5]; at 11.0 µM 2% | [5]; at 33.0 µM 26% | [5]; at 50.0 µM 34.1% | [6]; at 1.2 µM 5% | [6]; at 3.7 µM 18% | [6]; [17] 27% | [6]; at 11.0 µM -3% | [6]; at 33.0 µM 13% | [6]; at 50.0 µM 44.1% | [7]; at 1.2 µM -11% | [7]; at 3.7 µM -3% | [7]; at 11.0 µM -17% | [7]; at 33.0 µM -4% | [7]; at 100.0 µM 61% | [8]; [17] 34% | [8]; at 50.0 µM 50% | [9]; at 1.2 µM 7% | [9]; at 3.7 µM 13% | [9]; at 11.0 µM 17% | [9]; at 33.0 µM 24% | [9]; at 100.0 µM 57% | [10]; [17] 11% | [10]; [18] 38% | [10]; at 50.0 µM 5.75% | [11]; at 1.2 µM -5% | [11]; at 3.7 µM 2% | [11]; [17] 24% | [11]; at 11.0 µM -5% | [11]; at 33.0 µM 0% | [11]; at 50.0 µM 40.3% | [12]; at 1.2 µM 7% | [12]; at 3.7 µM 8% | [12]; at 11.0 µM 8% | [12]; at 33.0 µM 17% | [12]; at 100.0 µM 66% | [13]; at 1.2 µM 6% | [13]; at 3.7 µM 20% | [13]; at 11.0 µM 17% | [13]; at 33.0 µM 24% | [13]; at 100.0 µM 68% | [14]; at 1.2 µM -7% | [14]; at 3.7 µM 5% | [14]; at 11.0 µM 8% | [14]; at 33.0 µM 21% | [14]; at 100.0 µM 39% | [15]; [17] 57% | [15]; at 50.0 µM 0% | [16]; at 1.2 µM 13% | [16]; at 3.7 µM 15% | [16]; at 11.0 µM 15% | [16]; at 33.0 µM 39%
